Results reported in PubChem BioAssay AID1159580 (chemical genetic matrix, 2015).
About 2,000 (36%) of roughly 5,500 compounds were called active. Inconclusive results (about 18%) are left out. Rule as the data show it: active = normalized growth mostly below about 0.91 (no sharp cut-off); inconclusive = no clear call, values can overlap the other calls; inactive = mostly above about 0.92. This is one part of the list.

Experiment: chemical genetic growth profiling, strain panel (AID 1159580);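 also: tested at 20 µM; growth read once vehicle control cultures reached saturation at 30 °C; 1 = growth at the plate median or of vehicle wells; lower values mean less growth of the strain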
Conditions: growth OD

Measured: normalized growth

OCCN1C[C@@H](O)[C@@H](O)C(O)C1CO (stereo partly specified)
inactive: S. cerevisiae deletion strains, locus YKL009W, strain mrt4, stronger effect = lower value 1.01 | S. cerevisiae deletion strains, locus YKL068W, stronger effect = lower value 1.01 | S. cerevisiae deletion strains, locus YKL085W, strain MDH1 (second series), stronger effect = lower value 1 | S. cerevisiae deletion strains, locus YKL085W, strain MDH1, stronger effect = lower value 1 | S. cerevisiae deletion strains, locus YKL160W, strain elf1, stronger effect = lower value 1.01 | S. cerevisiae deletion strains, locus YKL190W, strain CNB1, stronger effect = lower value 1.02 | S. cerevisiae deletion strains, locus YKR001C, strain vps1, stronger effect = lower value 0.999 | S. cerevisiae deletion strains, locus YKR026C, strain gcn3, stronger effect = lower value 1.02 | S. cerevisiae deletion strains, locus YKR091W, strain srl3, stronger effect = lower value 1 | S. cerevisiae deletion strains, locus YLL001W, strain dnm1, stronger effect = lower value 1.02 | S. cerevisiae deletion strains, locus YLL026W, stronger effect = lower value 1.01 | S. cerevisiae deletion strains, locus YLL041C, strain sdh2, stronger effect = lower value 1 | S. cerevisiae deletion strains, locus YLR027C, strain aat2, stronger effect = lower value 0.992 | S. cerevisiae deletion strains, locus YLR039C, strain RIC1, stronger effect = lower value 0.958 | S. cerevisiae deletion strains, locus YLR058C, strain SHM2, stronger effect = lower value 1.02 | S. cerevisiae deletion strains, locus YLR102C, strain apc9, stronger effect = lower value 0.997 | S. cerevisiae deletion strains, locus YLR113W, strain HOG1, stronger effect = lower value 1.04 | S. cerevisiae deletion strains, locus YLR221C, strain rsa3, stronger effect = lower value 1.01 | S. cerevisiae deletion strains, locus YLR258W, strain gsy2, stronger effect = lower value 1 | S. cerevisiae deletion strains, locus YLR262C, strain YPT6 (second series), stronger effect = lower value 0.994 | S. cerevisiae deletion strains, locus YLR262C, strain YPT6, stronger effect = lower value 1 | S. cerevisiae deletion strains, locus YLR268W, strain sec22, stronger effect = lower value 1 | S. cerevisiae deletion strains, locus YLR320W, strain mms22, stronger effect = lower value 1.01 | S. cerevisiae deletion strains, locus YLR330W, strain CHS5, stronger effect = lower value 1.01 | S. cerevisiae deletion strains, locus YLR342W, strain FKS1 (second series), stronger effect = lower value 1.01 | S. cerevisiae deletion strains, locus YLR342W, strain FKS1, stronger effect = lower value 0.99 | S. cerevisiae deletion strains, locus YLR357W, strain rsc2, stronger effect = lower value 1 | S. cerevisiae deletion strains, locus YLR370C, strain arc18, stronger effect = lower value 1 | S. cerevisiae deletion strains, locus YLR371W, strain rom2, stronger effect = lower value 0.995 | S. cerevisiae deletion strains, locus YLR384C, strain iki3, stronger effect = lower value 1 | S. cerevisiae deletion strains, locus YLR418C, strain cdc73, stronger effect = lower value 0.977 | S. cerevisiae deletion strains, locus YML016C, strain PPZ1, stronger effect = lower value 1.01 | S. cerevisiae deletion strains, locus YML032C, strain rad52, stronger effect = lower value 1.01 | S. cerevisiae deletion strains, locus YML120C, strain ndi1, stronger effect = lower value 1.02 | S. cerevisiae deletion strains, locus YML124C, strain tub3, stronger effect = lower value 1.01 | S. cerevisiae deletion strains, locus YMR058W, strain fet3, stronger effect = lower value 1 | S. cerevisiae deletion strains, locus YMR078C, strain ctf18, stronger effect = lower value 1 | S. cerevisiae deletion strains, locus YMR125W, strain sto1, stronger effect = lower value 0.997 | S. cerevisiae deletion strains, locus YMR129W, stronger effect = lower value 0.997 | S. cerevisiae deletion strains, locus YMR205C, strain PFK2, stronger effect = lower value 1 | S. cerevisiae deletion strains, locus YMR223W, strain ubp8, stronger effect = lower value 1 | S. cerevisiae deletion strains, locus YMR231W, strain pep5, stronger effect = lower value 1 | S. cerevisiae deletion strains, locus YMR263W, strain SAP30, stronger effect = lower value 1.02 | S. cerevisiae deletion strains, locus YMR307W, strain GAS1, stronger effect = lower value 1.01 | S. cerevisiae deletion strains, locus YNL067W, strain RPL9B, stronger effect = lower value 1.02 | S. cerevisiae deletion strains, locus YNL071W, strain lat1, stronger effect = lower value 0.993 | S. cerevisiae deletion strains, locus YNL128W, strain TEP1, stronger effect = lower value 1.02 | S. cerevisiae deletion strains, locus YNL153C, strain GIM3, stronger effect = lower value 1.01 | S. cerevisiae deletion strains, locus YNL183C, strain NPR1, stronger effect = lower value 0.97 | S. cerevisiae deletion strains, locus YNL209W, strain ssb2, stronger effect = lower value 1 | S. cerevisiae deletion strains, locus YNL233W, strain BNI4, stronger effect = lower value 1.02 | S. cerevisiae deletion strains, locus YNL248C, strain rpa49, stronger effect = lower value 1.02 | S. cerevisiae deletion strains, locus YNL250W, strain rad50, stronger effect = lower value 1 | S. cerevisiae deletion strains, locus YNL271C, strain bni1, stronger effect = lower value 0.986 | S. cerevisiae deletion strains, locus YNL298W, strain CLA4, stronger effect = lower value 0.994 | S. cerevisiae deletion strains, locus YNL307C, strain MCK1, stronger effect = lower value 1.01 | S. cerevisiae deletion strains, locus YNL322C, strain KRE1 (second series), stronger effect = lower value 1.02 | S. cerevisiae deletion strains, locus YNL322C, strain KRE1, stronger effect = lower value 1.01 | S. cerevisiae deletion strains, locus YNR049C, strain mso1, stronger effect = lower value 1 | S. cerevisiae deletion strains, locus YNR052C, strain pop2, stronger effect = lower value 0.999 | S. cerevisiae deletion strains, locus YOL006C, strain TOP1, stronger effect = lower value 1.04 | S. cerevisiae deletion strains, locus YOL012C, strain htz1 1.11 | S. cerevisiae deletion strains, locus YOL147C, strain pex11, stronger effect = lower value 1 | S. cerevisiae deletion strains, locus YOR001W, strain rrp6, stronger effect = lower value 1 | S. cerevisiae deletion strains, locus YOR061W, strain CKA2, stronger effect = lower value 1.01 | S. cerevisiae deletion strains, locus YOR069W, strain VPS5, stronger effect = lower value 1.01 | S. cerevisiae deletion strains, locus YOR070C, strain gyp1, stronger effect = lower value 0.997 | S. cerevisiae deletion strains, locus YOR080W, strain dia2, stronger effect = lower value 1.01 | S. cerevisiae deletion strains, locus YOR083W, strain WHI5, stronger effect = lower value 1 | S. cerevisiae deletion strains, locus YOR106W, strain vam3, stronger effect = lower value 1.03 | S. cerevisiae deletion strains, locus YOR136W, strain idh2, stronger effect = lower value 0.998 | S. cerevisiae deletion strains, locus YOR144C, strain elg1, stronger effect = lower value 1 | S. cerevisiae deletion strains, locus YOR184W, strain ser1, stronger effect = lower value 1 | S. cerevisiae deletion strains, locus YOR231W, strain MKK1, stronger effect = lower value 1.01 | S. cerevisiae deletion strains, locus YOR265W, strain rbl2, stronger effect = lower value 0.988 | S. cerevisiae deletion strains, locus YOR270C, strain vph1, stronger effect = lower value 1.05 | S. cerevisiae deletion strains, locus YOR290C, strain snf2, stronger effect = lower value 1.01 | S. cerevisiae deletion strains, locus YOR316C, strain cot1, stronger effect = lower value 0.997 | S. cerevisiae deletion strains, locus YPL051W, strain arl3, stronger effect = lower value 1 | S. cerevisiae deletion strains, locus YPL055C, strain LGE1, stronger effect = lower value 1.05 | S. cerevisiae deletion strains, locus YPL078C, strain atp4, stronger effect = lower value 1.01 | S. cerevisiae deletion strains, locus YPL106C, strain sse1, stronger effect = lower value 1.03 | S. cerevisiae deletion strains, locus YPL240C, strain hsp82, stronger effect = lower value 1 | S. cerevisiae deletion strains, locus YPL241C, strain CIN2, stronger effect = lower value 1.01 | S. cerevisiae deletion strains, locus YPL256C, strain CLN2, stronger effect = lower value 1.02 | S. cerevisiae deletion strains, locus YPR119W, strain clb2, stronger effect = lower value 0.996 | S. cerevisiae deletion strains, locus YPR141C, strain kar3, stronger effect = lower value 1 | S. cerevisiae deletion strains, locus YPR163C, strain tif3, stronger effect = lower value 1 | S. cerevisiae deletion strains, locus YPR167C, strain met16, stronger effect = lower value 0.997 | S. cerevisiae deletion strains, strain wtn01, stronger effect = lower value 1 | S. cerevisiae strains, strain wild type, stronger effect = lower value 1.01
